The source of these data is PubChem BioAssay (NCI).

Experiment in all cases: NCI-60 one-dose screen, 48 h (100 = growth as untreated, 0 = no growth, -100 = all killed)
Conditions in all cases: 10 µM unless noted

Assay [1] relates to T-47D breast.
Assay [2] has as its system BT-549 breast.
Assay [3] relates to MDA-MB-435 melanoma.
Assay [4] relates to SW-620 colon.
For assay [5], the system named is MCF7 breast.
For assay [6], the system named is HCT-116 colon.
Assay [7] deals with HCC-2998 colon.
Assay [8] deals with KM12 colon.

Compounds without any hit were thinned out: in the full panel of roughly 83,000, 20% have a hit.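 The endpoint reported here, percent growth, reads 100 for growth as untreated, 0 for no net growth and -100 for all cells dead.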 A number with no mark means an inactive call. The source made the active and inactive calls. How the source made its calls: active means growth percent below 10; inactive means the rest.

Turning to `COc1cc2c(c(OC)c1OC)CCC(c1cccc(C(=O)Nc3ccccc3Br)c1)O2` (stereo not drawn), the growth was 68.6% in assay [1]; 69.6% in assay [2]; 94% in assay [3]; 99.6% in assay [4]; 91.8% in assay [5]; 74.7% in assay [6]. The growth in assay [7] is 90%; in assay [8], 101%.

As for `c1ccc(Cn2cc3c(c2)-c2nc(Nc4ccccc4)ncc2CC3)cc1`, the growth in assay [1] was 74.3% [100 µM]; in assay [2], 87.6% [100 µM]; in assay [3], 96% [100 µM]; in assay [4] it was 92% [100 µM]; in assay [5], 70.5% [100 µM]; in assay [6] it was 80.6% [100 µM]. Further, the growth is 99.9% [100 µM] in assay [7] and 87% [100 µM] in assay [8].

For the compound `COc1ccc(C(=O)/C=C/c2ccc(Cl)cc2)cc1S(N)(=O)=O`, the growth was 69.9% in assay [1]; 12.2% in assay [2]; 86.2% in assay [3]; 13.2% in assay [4]; 18% in assay [5]; -78.3% (active) in assay [6]. Also, the growth is 100% in assay [7] and 28.2% in assay [8].

As for `C=C(CNCCc1ccc(O)cc1)[C@@H]1CC[C@]2(CO)CC[C@]3(C)[C@H](CC[C@@H]4[C@@]5(C)CCC(N)C(C)(C)[C@@H]5CC[C@]43C)[C@@H]12` (stereo partly drawn), the growth is -65.7% (active) in assay [1]; 59.7% in assay [2]; -90.5% (active) in assay [3]; -81.6% (active) in assay [4]; -72.3% (active) in assay [5]; -65.9% (active) in assay [6]. The growth in assay [7] is -89.5% (active); in assay [8], -60.6% (active).

Consider `Cc1ccc(-c2nn(CC(=O)N3CCOCC3)c(N)c2C#N)cc1`, for which the growth in assay [1] was 105%; in assay [2], 98.7%; in assay [3] it was 99.2%; in assay [4], 104%; in assay [5] it was 92.5%; in assay [6] it was 101%. For the same compound, the values for the growth in assay [7] and in assay [8] were 102% and 108%, respectively.

`COC(=O)[C@@H](Cc1c[nH]c2ccccc12)NC(=O)[C@H](Cc1ccccc1)NCc1ccncc1`: the growth in assay [1] is 93.2%; in assay [2] it was 96.5%; in assay [3], 113%; in assay [4], 104%; in assay [5] it was 110%; in assay [6], 87.4%. The growth is 112% in assay [7] and 96.5% in assay [8].

`Nc1ncc(-c2ccc3ncnc(N4CCc5ccc(Cl)cc54)c3c2)cn1`: the growth is -7.59% (active) in assay [1]; -25% (active) in assay [2]; 7.35% (active) in assay [3]; 0.122% (active) in assay [4]; 10.6% in assay [5]; -30.6% (active) in assay [6]. Moreover, the figures for the growth in assay [7] and in assay [8] were 5.87% (active) and 6.87% (active), respectively.

Consider `CN(Cc1ccccc1)c1nc(Cl)c(C2CC(c3ccc(Cl)cc3)=NN2c2cc(Cl)cc(Cl)c2)s1` (stereo not drawn), for which the growth is 84.9% in assay [1]; 101% in assay [2]; 103% in assay [3]; 98.8% in assay [4]; 79.8% in assay [5]; 88.6% in assay [6]. In addition, the growth was 90.9% in assay [7] and 103% in assay [8].

For `COc1ccc(CNc2ccc3nc(CCC4CCCCC4)[nH]c3c2)cc1`, the growth in assay [1] was 41%; in assay [2], 96.7%; in assay [3] it was 80.9%; in assay [4] it was 75%; in assay [5], 68.4%; in assay [6], 50.7%. The growth was 30.8% in assay [7] and 79.8% in assay [8].

Regarding `COc1ccc(-c2ccc(-c3ccc(C(=N)N)nc3)s2)cc1`, the growth in assay [1] is -31.1% (active); in assay [2] it was 84%; in assay [3] it was -95.8% (active); in assay [4], -65.7% (active); in assay [5] it was -65.5% (active); in assay [6], -60.4% (active). The figures for the growth in assay [7] and in assay [8] were -44.9% (active) and -73.7% (active), respectively.

As to `N=C(N)c1ccc(-c2ccc(-c3ccccc3)s2)nc1`, the growth was 79.5% in assay [1]; 98.7% in assay [2]; 85.8% in assay [3]; 57.4% in assay [4]; 41.3% in assay [5]; 46.9% in assay [6]. The growth was 58.9% in assay [7] and 39.4% in assay [8].

Take `Nc1ccc(N)c2c1C(=O)c1cccc([N+](=O)[O-])c1C2=O`: the growth is 38.2% in assay [1]; 21.6% in assay [2]; 67.3% in assay [3]; 51.5% in assay [4]; 16.5% in assay [5]; 19.7% in assay [6]. For the same compound, the growth was -60.6% (active) in assay [7] and 42% in assay [8].

For the compound `CCN1CCN(c2cc(C(=O)Nc3cccc(Nc4ccc5c(OC)cccc5n4)c3)cc(C(F)(F)F)c2)CC1`, the growth is 11% in assay [1]; 69.6% in assay [2]; 1.29% (active) in assay [3]; 3.22% (active) in assay [4]; -45.3% (active) in assay [5]; 24.3% in assay [6]. Also, the growth was -53.3% (active) in assay [7] and -10.3% (active) in assay [8].

Turning to `Cc1nc2ccccc2c(/C=C/c2ccc(Cl)cc2)c1C(=O)/C=C/c1ccccc1`, the growth in assay [1] is 9.61% (active); in assay [2] it was 26.7%; in assay [3], -53.2% (active); in assay [4] it was 1.45% (active); in assay [5] it was 11.2%; in assay [6], -53.4% (active). For the same compound, the growth in assay [7] was -12% (active); in assay [8], 10.7%.

Consider `Cc1c(CC(=O)Nc2ccccc2)nnn1-c1ccccc1`, for which the growth in assay [1] was 101%; in assay [2], 112%; in assay [3], 115%; in assay [4], 110%; in assay [5] it was 99.6%; in assay [6], 106%. Further, the growth is 102% in assay [7] and 108% in assay [8].

`CC1(C)CCC[C@]23C(=O)O[C@](O)(C(=O)C4=C[C@@](C)(/C=C/CCCc5ccc6ccc7cccc8ccc5c6c78)CC[C@@]42O)[C@@H]13`: the growth is -60.5% (active) in assay [1]; -71.9% (active) in assay [2]; -92.4% (active) in assay [3]; -63.3% (active) in assay [4]; -57.4% (active) in assay [5]; -91.8% (active) in assay [6]. Also, the growth was -86% (active) in assay [7] and -83.3% (active) in assay [8].

As to `O=C(Nc1ncc(Cc2ccc(Cl)cc2)s1)C1=NCCCCN1`, the growth in assay [1] was 92.5%; in assay [2] it was 104%; in assay [3], 101%; in assay [4], 103%; in assay [5] it was 89.1%; in assay [6], 100%. Moreover, the growth in assay [7] was 118%; in assay [8], 103%.

`COC(=O)c1nc(-c2ccccc2)oc1S(=O)(=O)NCC(c1ccc(Cl)cc1)N1CCCCC1` (stereo not drawn): the growth is 52.1% in assay [1]; 55.8% in assay [2]; 72.1% in assay [3]; 36.2% in assay [4]; 34.7% in assay [5]; 78% in assay [6]. The values for the growth in assay [7] and in assay [8] were 117% and 80.6%, respectively.

With `Cc1c(Cl)cccc1NC(=O)c1sc2nc3c(cc2c1N)CCCC3`, the growth in assay [1] is 35%; in assay [2], 52.6%; in assay [3] it was -16.1% (active); in assay [4], 19.2%; in assay [5], 16.3%; in assay [6], 24.4%. Further, the results for the growth in assay [7] and in assay [8] were 58.5% and 23.6%, respectively.

Take `COc1cccc(-c2cc(-c3ccc(Nc4nc(Nc5ccc(Cl)cc5)nc(Nc5ccc(Cl)cc5)n4)cc3)nc(N)c2C#N)c1`: the growth in assay [1] was -30.3% (active); in assay [2], -30.1% (active); in assay [3], -5.12% (active); in assay [4], -39.7% (active); in assay [5] it was 28.5%; in assay [6], 6.35% (active). Besides, the growth is -29.9% (active) in assay [7] and 46.7% in assay [8].

For `Cc1cc(N2CCOCC2)nc(N(CCCNc2ccnc3cc(Cl)ccc23)Cc2ccc3c(c2)OCO3)n1`, the growth was -45.9% (active) in assay [1]; -38.3% (active) in assay [2]; -45.1% (active) in assay [3]; -3.78% (active) in assay [4]; 3.11% (active) in assay [5]; -76.9% (active) in assay [6]. The growth in assay [7] is -58.2% (active); in assay [8], 0.0851% (active).

For the compound `COc1cc(C(=O)/C=C/c2c(-c3cccs3)nc3sc(C)cn23)cc(OC)c1OC`, the growth in assay [1] was 3.31% (active); in assay [2], -0.944% (active); in assay [3], -15.1% (active); in assay [4], 6.94% (active); in assay [5], 1.13% (active); in assay [6] it was 2.71% (active). The growth was 20.2% in assay [7] and -8.4% (active) in assay [8].

For the compound `CC(Cc1cccc2ccccc12)C(N)=O` (stereo not drawn), the growth in assay [1] is 105%; in assay [2] it was 105%; in assay [3] it was 98.9%; in assay [4], 108%; in assay [5], 93%; in assay [6] it was 106%. Moreover, the growth in assay [7] is 106%; in assay [8] it was 110%.

`C(=N\Nc1nnc2n1N=C(c1ccccc1)CS2)/c1ccc(OCc2ccccc2)cc1`: the growth was 84.5% in assay [1]; 103% in assay [2]; 99.8% in assay [3]; 113% in assay [4]; 82.9% in assay [5]; 100% in assay [6]. Also, the values for the growth in assay [7] and in assay [8] were 120% and 102%, respectively.

Consider `Cc1[nH]c(C2CC(c3ccc(C(F)(F)F)c(F)c3)=NN2C)c(C)c1C(=O)NCC(F)(F)F` (stereo not drawn), for which the growth in assay [1] was 93.9%; in assay [2], 107%; in assay [3], 100%; in assay [4], 103%; in assay [5], 80.7%; in assay [6] it was 101%. Further, the growth in assay [7] is 105%; in assay [8], 97.8%.

For `N#C/C(Sc1nc2sc3c(c2c(=O)n1Cc1ccccc1)CCCC3)=C1/SC=C(c2ccc(Cl)cc2)N1c1ccccc1`, the growth is 91.5% in assay [1]; 101% in assay [2]; 109% in assay [3]; 89.9% in assay [4]; 82.5% in assay [5]; 83.5% in assay [6]. For the same compound, the growth is 87.2% in assay [7] and 95.8% in assay [8].

Take `Cn1ccnc1C(=O)/C=C/c1ccc(C(=O)Nc2ccccc2F)cc1`: the growth in assay [1] was 38.3%; in assay [2] it was -13.2% (active); in assay [3] it was 1.95% (active); in assay [4], 13.5%; in assay [5] it was 13.4%; in assay [6], 8.83% (active). The growth in assay [7] was 88%; in assay [8], 13.8%.

For `N/C(=N\c1nc2ccccc2s1)NC(=O)Nc1ccccc1`, the growth in assay [1] is 39.4%; in assay [2] it was 49.5%; in assay [3], 2.22% (active); in assay [4], 24.7%; in assay [5] it was 16.6%; in assay [6], 17.1%. The figures for the growth in assay [7] and in assay [8] were 62.7% and 25.4%, respectively.

`C=CCn1c(SCC(=O)Nc2ccc(C(=O)/C=C/c3cc(OC)c(OC)c(OC)c3)cc2)nnc1-c1cc(-c2ccc(S(N)(=O)=O)cc2)nc2ccccc12`: the growth is 81.1% in assay [1]; 75.2% in assay [2]; 80.2% in assay [3]; 76.8% in assay [4]; 26.5% in assay [5]; 17.2% in assay [6]. Besides, the growth in assay [7] is 105%; in assay [8], 59.8%.

Regarding `CCN1C(=O)N(CC)C2C1NN=c1s/c(=C\c3ccccc3)c(=O)n12` (stereo not drawn), the growth was 70.8% in assay [1]; 13.2% in assay [2]; -24.8% (active) in assay [3]; 18.8% in assay [4]; 16.2% in assay [5]; 9.74% (active) in assay [6]. Further, the growth in assay [7] is 16.2%; in assay [8], 12.2%.

As to `COc1ccc(C(=O)C2OC3=C(C(=O)CC(C)(C)C3)C2c2cccc(Oc3ccccc3)c2)cc1` (stereo not drawn), the growth in assay [1] is 76%; in assay [2] it was 92.1%; in assay [3], 90.8%; in assay [4] it was 93.6%; in assay [5] it was 89.3%; in assay [6], 84.6%. The growth in assay [7] is 113%; in assay [8], 94.6%.
